Data on 23 molecules can be found in PubChem BioAssay (EPA / NIEHS).

Calls of active or inactive are those of the source. How the source made its calls: active means hit-call score of the fitted dose curve at least 0.9, where 1 is the maximum; inactive means score below 0.9.

Chain of Caspase-3 (Homo sapiens) (P42574 whole entry, looked up): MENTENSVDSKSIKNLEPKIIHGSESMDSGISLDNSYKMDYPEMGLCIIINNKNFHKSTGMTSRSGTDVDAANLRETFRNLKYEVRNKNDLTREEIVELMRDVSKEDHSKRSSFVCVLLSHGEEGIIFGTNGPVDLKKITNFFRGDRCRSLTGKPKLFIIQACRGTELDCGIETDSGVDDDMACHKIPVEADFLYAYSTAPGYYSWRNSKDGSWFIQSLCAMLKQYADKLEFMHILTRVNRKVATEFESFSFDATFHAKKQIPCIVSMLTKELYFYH

Read-out in one experiment: Bcl-2 (BID) gene, BID (gene 637)
The experiment can be described thus: LTEA_HepaRG_BID: Life Technologies and Expression Analysis (LTEA) Assay for Bcl-2 (BID) gene using HepaRG (AID 2283476). As to conditions: mRNA level, 48 h; actives raise or lower the signal. The method in brief:
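Cells are plated, cultured 48 h, switched to serum-free induction medium, then dosed 48 h (100 uM top, half-log steps, 0.5% DMSO). RNA is isolated and BID expression read by qRT-PCR.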
The term AC50 denotes the midpoint of the concentration-response curve, whichever way the signal moves. Regarding `CCC(C)(NC(=O)c1cc(Cl)c(C)c(Cl)c1)C(=O)CCl` (centres undefined), the AC50 was 82.9 µM (active).

Regarding `O=C(Nc1ccccc1)Nc1cnns1`, the call was inactive. Still for that read-out and setting: under `CCC(C)Nc1c([N+](=O)[O-])cc(C(C)(C)C)cc1[N+](=O)[O-]` (centres undefined) stands “inactive”; under `Cc1[nH]c(=O)n(C(C)(C)C)c(=O)c1Cl`, “inactive”; under `Clc1ccccc1-c1nnc(-c2ccccc2Cl)nn1`, “inactive”. The same measure, in the same setting: under `ClC1C(Cl)C(Cl)C(Cl)C(Cl)C1Cl` (centres undefined) stands “inactive”. Take `C#CCN1C(=O)COc2cc(F)c(N3C(=O)C4=C(CCCC4)C3=O)cc21`: the molecule was called inactive. Regarding `CC(C)(C)C(O)/C(=C\c1ccc(Cl)cc1Cl)n1cncn1` (centres undefined), the molecule was called inactive. On the same count and under the same terms, the same measure for `C[C@H]1[C@H](c2ccc(Cl)cc2)SC(=O)N1C(=O)NC1CCCCC1`: “inactive”; for `O=C1c2ccccc2C(=O)N1SC(Cl)(Cl)Cl`: “inactive”; for `O=C(NC(=O)c1c(F)cccc1F)Nc1ccc(OC(F)(F)C(F)OC(F)(F)F)c(Cl)c1` (centres undefined): “inactive”.

Read-out in the next experiment: Caspase-3 (Homo sapiens) (UniProt P42574)
Kind of experiment: LTEA_HepaRG_CASP3: Life Technologies and Expression Analysis (LTEA) Assay for cysteine-aspartic acid protease (CASP3) using HepaRG (AID 2283477). As to conditions: mRNA level, 48 h; actives raise or lower the signal. The method in brief: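 Read-out is CASP3 mRNA level by TaqMan qRT-PCR in human HepaRG cells after 48 h chemical exposure. Eight half-log concentrations topping at 100 uM were tested in 0.5% DMSO; gain or loss was fitted relative to DMSO.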
As for `CCN(CC)C(=O)SCc1ccc(Cl)cc1`, the outcome was inactive. On to `CC1(C)C(C=C(Cl)Cl)C1C(=O)OC(C#N)c1ccc(F)c(Oc2ccccc2)c1` (centres undefined), for which the outcome was inactive.

`O=C(O)COc1ccc(Cl)cc1Cl`: the result was inactive. As for `CCC(C)(C)C(=O)OC1=C(c2ccc(Cl)cc2Cl)C(=O)OC12CCCCC2`, the outcome was inactive. As to `CCCN(CCC)c1c([N+](=O)[O-])cc(C(F)(F)F)cc1[N+](=O)[O-]`, the molecule was called inactive. With `CNC(=O)/C=C(\C)OP(=O)(OC)OC`, the molecule was called inactive. The same measure, in the same setting: the same measure for `O=C(O)C(F)(F)C(F)(F)C(F)(F)C(F)(F)C(F)(F)C(F)(F)C(F)(F)F`: “inactive”; for `CCCN(CCOc1c(Cl)cc(Cl)cc1Cl)C(=O)n1ccnc1`: “inactive”. As for `CCc1ccc(C(=O)NN(C(=O)c2cc(C)cc(C)c2)C(C)(C)C)cc1`, the call was inactive. For `N#CN`, the outcome was inactive. Still for that read-out and setting: under `CCOCN(C(=O)CCl)c1c(C)cccc1CC` stands “inactive”; under `O=S1OCC2C(CO1)C1(Cl)C(Cl)=C(Cl)C2(Cl)C1(Cl)Cl` (centres undefined), “inactive”.

With `CCC(C)(NC(=O)c1cc(Cl)c(C)c(Cl)c1)C(=O)CCl` (centres undefined), the AC50 was 92.4 µM (active).

On to `O=C(Nc1ccccc1)Nc1cnns1`, for which the call was inactive.

Take `CCC(C)Nc1c([N+](=O)[O-])cc(C(C)(C)C)cc1[N+](=O)[O-]` (centres undefined): the call was inactive.

Turning to `Cc1[nH]c(=O)n(C(C)(C)C)c(=O)c1Cl`, the molecule was classed as inactive. Still for that read-out and setting: the same measure for `Clc1ccccc1-c1nnc(-c2ccccc2Cl)nn1`: “inactive”; for `ClC1C(Cl)C(Cl)C(Cl)C(Cl)C1Cl` (centres undefined): “inactive”; for `C#CCN1C(=O)COc2cc(F)c(N3C(=O)C4=C(CCCC4)C3=O)cc21`: “inactive”.

For `CC(C)(C)C(O)/C(=C\c1ccc(Cl)cc1Cl)n1cncn1` (centres undefined), the molecule was called inactive.

Turning to `C[C@H]1[C@H](c2ccc(Cl)cc2)SC(=O)N1C(=O)NC1CCCCC1`, the molecule was classed as inactive. Same read-out and setting: under `O=C1c2ccccc2C(=O)N1SC(Cl)(Cl)Cl` stands “inactive”; under `O=C(NC(=O)c1c(F)cccc1F)Nc1ccc(OC(F)(F)C(F)OC(F)(F)F)c(Cl)c1` (centres undefined), “inactive”.
